Measurements reported in PubChem BioAssay (NCI).
About 79,000 compounds went through this panel and 15% of them were active in at least one assay; those are over-represented in the sample as a whole. Values without a mark were called inactive. Active and inactive are the calls of the source. Rule as the data show it: active = growth inhibition above about 70%; inactive = the rest.

Assays:
[1] = NCI Yeast Anticancer Drug Screen. Data for the rad50 strain (AID 155);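 also: 0% = growth of vehicle-only cultures of the same strain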; details: S. cerevisiae rad50 strain growth inhibition, active compounds read high
In short: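 Compounds were tested on a yeast strain with an engineered DNA damage repair alteration; the reported value is growth inhibition normalised to vehicle treatment.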

[2] = NCI Yeast Anticancer Drug Screen. Data for the mec2-1 strain (AID 157); details: S. cerevisiae mec2-1 strain, active compounds read high
In short: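 Strain: mec2-1 (DNA repair/cell cycle alteration). Compound exposure, then growth measured; inhibition expressed relative to vehicle.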

[3] = NCI Yeast Anticancer Drug Screen. Data for the sgs1 mgt1 strain (AID 161);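 also: 0% = growth of cultures given vehicle only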; details: S. cerevisiae sgs1 mgt1 strain, active compounds read high
In short: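 Inhibition of yeast growth, normalised to vehicle-treated controls, is reported for a strain bearing genetic alterations in DNA damage repair.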

[4] = NCI Yeast Anticancer Drug Screen. Data for the cln2 rad14 strain (AID 165);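 also: 0% = growth equal to vehicle treated cultures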; details: S. cerevisiae cln2 rad14 strain, active compounds read high
In short: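 Compounds are applied to the cln2 rad14 yeast strain, and growth is then compared with that of vehicle-treated cultures to give inhibition.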

[5] = NCI Yeast Anticancer Drug Screen. Data for the bub3 strain (AID 167); details: S. cerevisiae bub3 mutant strain, active compounds read high
In short: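 Growth of a checkpoint-deficient yeast mutant is measured after compound exposure. Values represent inhibition relative to vehicle.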

[6] = NCI Yeast Anticancer Drug Screen. Data for the mlh1 rad18 strain (AID 175); details: S. cerevisiae mlh1 rad18 strain growth inhibition, active compounds read high
In short: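 Read-out is yeast growth inhibition, calculated against vehicle-only controls. The compound was applied to a strain engineered with DNA damage repair alterations.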

[7] = at 5.0 µM (retest, dose inferred, filed as 0.5)
[8] = at 50.0 µM (retest, dose inferred, filed as 5.0)

| Compound | growth inhibition [1, 7] | growth inhibition [1, 8] | growth inhibition ([1]; at 50.0 µM) | growth inhibition [2, 7] | growth inhibition [2, 8] | growth inhibition ([2]; at 50.0 µM) | growth inhibition [3, 7] | growth inhibition [3, 8] | growth inhibition ([3]; at 50.0 µM) | growth inhibition [4, 7] | growth inhibition [4, 8] | growth inhibition ([4]; at 50.0 µM) | growth inhibition [5, 7] | growth inhibition [5, 8] | growth inhibition ([5]; at 50.0 µM) | growth inhibition [6, 7] | growth inhibition [6, 8] | growth inhibition ([6]; at 50.0 µM) |
| --- | --- | --- | --- | --- | --- | --- | --- | --- | --- | --- | --- | --- | --- | --- | --- | --- | --- | --- |
| O=[N+]([O-])c1ccc(C2C3CC4C(OOC42)C3I)cc1 (configuration not stated) | 0% | 20% | 23.5% | 0% | 9% | 18.1% | -4% | 12% | 32.8% | -1% | -7% | -27.4% | 28% | 98% (active) | 97.2% (active) | 0% | 27% | 31.4% |
| Cc1ccc(N=P(c2ccccc2)(c2ccccc2)c2ccccc2)cc1.[Br][Hg][Br] | 99% (active) | 99% (active) | 98.8% (active) | 100% (active) | 100% (active) | 97.6% (active) | 99% (active) | 99% (active) | 98% (active) | 99% (active) | 99% (active) | 98.3% (active) | 98% (active) | 99% (active) | 98.8% (active) | 99% (active) | 99% (active) | 97.1% (active) |
| O=S(O)O.O=S(O)O.[Co].[NH2-].[NH2-].[NH2-].[NH2-] | 7% | 21% | -5.55% | -1% | 7% | 29.4% | 20% | 22% | 2.5% | 33% | 16% | 47.9% | 12% | 5% | -5.25% | 3% | 26% | 16% |
| O=C(OCCl)c1ccccc1 | 11% | -4% | 3.9% | -1% | -2% | -5.6% | -4% | 1% | 13.5% | 7% | -4% | 45.5% | 8% | 13% | -7.7% | 6% | 5% | 15.7% |
| Nc1ccccc1O.O.O=C(O)C1[O][Sb][O]C1C(=O)O (configuration not stated) | 19% | 33% | 55.5% | 26% | 23% | 53.5% | 12% | 25% | 27.2% | 10% | 20% | 33.3% | 37% | 61% | 82.4% (active) | 37% | 55% | 59.4% |
| C#CC[As+](c1ccccc1)(c1ccccc1)c1ccccc1 | 31% | 98% (active) | 88.4% (active) | 29% | 99% (active) | 91.8% (active) | 45% | 100% (active) | 92.5% (active) | 37% | 95% (active) | 88.8% (active) | 34% | 99% (active) | 91.2% (active) | 45% | 98% (active) | 88.9% (active) |
| O=C1C=CC(=O)C(Cl)=C1 | 10% | 96% (active) | 92.2% (active) | 3% | 73% (active) | 96% (active) | 10% | 98% (active) | 96.2% (active) | 6% | 56% | 91.4% (active) | 16% | 97% (active) | 95% (active) | 5% | 98% (active) | 95.5% (active) |
| CCOC(=O)c1ccc(NP(=O)(Oc2ccccc2)Oc2ccccc2)cc1 | -4% | 49% | 64.8% | 18% | 75% (active) | 52.9% | -18% | 66% | 64.7% | -10% | 56% | 69.2% | -6% | 89% (active) | 59.5% | 24% | 88% (active) | 77.8% (active) |
| CC1c2c(n(C)c3ccccc23)C2CCC3(CO3)C1N2Cc1ccccc1 (configuration not stated) | 25% | 97% (active) | 90.5% (active) | 22% | 99% (active) | 92% (active) | 42% | 99% (active) | 93.3% (active) | 24% | 98% (active) | 90% (active) | 26% | 99% (active) | 92.5% (active) | 35% | 98% (active) | 92.2% (active) |
